Laboratory results reported in PubChem BioAssay (NCI).
About 83,000 compounds went through this panel and 20% of them were active in at least one assay; those are over-represented in the sample as a whole.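 Testing used 96-well plates and a 48-hour single-concentration exposure. Example: -40 means 40% of the starting cells died.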 Unmarked numbers belong to inactive results. Activity calls are given as the source filed them. How the source made its calls: active means growth percent below 10; inactive means the rest.

How the values were obtained:
Experiment in all cases: NCI-60 one-dose screen, 48 h (100 = growth as untreated, 0 = no growth, -100 = all killed)
Conditions in all cases: 10 µM
SK-MEL-2 melanoma = system: SK-MEL-2 melanoma
EKVX NSCLC = system: EKVX NSCLC
SN12C renal = system: SN12C renal
UO-31 renal = system: UO-31 renal
TK-10 renal = system: TK-10 renal
ACHN renal = system: ACHN renal
CAKI-1 renal = system: CAKI-1 renal
A498 renal = system: A498 renal
CCRF-CEM leukemia = system: CCRF-CEM leukemia
MOLT-4 leukemia = system: MOLT-4 leukemia
RPMI-8226 leukemia = system: RPMI-8226 leukemia
OVCAR-8 ovarian = system: OVCAR-8 ovarian
OVCAR-5 ovarian = system: OVCAR-5 ovarian
OVCAR-4 ovarian = system: OVCAR-4 ovarian
SK-OV-3 ovarian = system: SK-OV-3 ovarian
IGROV1 ovarian = system: IGROV1 ovarian
HS 578T breast = system: HS 578T breast
NCI/ADR-RES ovarian = system: NCI/ADR-RES ovarian
OVCAR-3 ovarian = system: OVCAR-3 ovarian

SMILES	growth (SK-MEL-2 melanoma)	growth (EKVX NSCLC)	growth (SN12C renal)	growth (UO-31 renal)	growth (TK-10 renal)	growth (ACHN renal)	growth (CAKI-1 renal)	growth (A498 renal)	growth (CCRF-CEM leukemia)	growth (MOLT-4 leukemia)	growth (RPMI-8226 leukemia)	growth (OVCAR-8 ovarian)	growth (OVCAR-5 ovarian)	growth (OVCAR-4 ovarian)	growth (SK-OV-3 ovarian)	growth (IGROV1 ovarian)	growth (HS 578T breast)	growth (NCI/ADR-RES ovarian)	growth (OVCAR-3 ovarian)
CC(=O)Nc1ccc(-n2cnc3cc(-c4ccc(O)cc4)ccc32)cc1F	36.3%	60.6%	21.5%	20.7%	49.2%	20.4%	17.9%	72.4%	8% (active)	-0.0266% (active)	14.3%	15.9%	42.7%	61%	13%	35.9%	18.7%	4.16% (active)	–
Cc1ccc([N+](=O)[O-])c(C(=O)Nc2ccc(-c3ccc4c(c3)NC(=O)/C4=C\c3ccc[nH]3)cc2)c1	75.5%	25.7%	60.1%	76.6%	105%	66.4%	69.4%	134%	22.1%	14.1%	31.4%	25.6%	55%	34.3%	109%	53.9%	67.2%	38%	41.3%
O=C(N/N=C/c1ccc(B(O)O)o1)c1[nH]c2ccc(Br)cc2c1-c1ccccc1	26.5%	44.3%	31.2%	42.2%	64.7%	44.8%	30%	76.5%	3.97% (active)	16.9%	28.2%	14.1%	43.5%	56.1%	25.5%	51.8%	0.269% (active)	-34.6% (active)	14%
COc1ccccc1[C@H]1C(C(=O)c2ccc(Cl)cc2)C2(N[C@@H]1c1ccccc1)C(=O)Nc1ccc(Cl)cc12 (stereo partly specified)	-76.2% (active)	8.9% (active)	-66.3% (active)	6.99% (active)	31.4%	3.8% (active)	8.2% (active)	13.1%	5.19% (active)	-21.1% (active)	6.41% (active)	12.2%	-8.45% (active)	24%	28.8%	22.1%	–	-65.5% (active)	3.66% (active)
O=C(c1ccc(Cl)cc1)C1[C@H](c2ccccc2Br)[C@@H](c2ccccc2)NC12C(=O)Nc1ccc(Cl)cc12 (stereo partly specified)	13.8%	16.5%	-58.6% (active)	16.5%	42.5%	9.92% (active)	8.98% (active)	72.4%	18.8%	18%	10.8%	24.2%	20.8%	27%	42.9%	17.7%	27.6%	-60.1% (active)	4.76% (active)
O=C1NC(=NC23CC4CC(CC(C4)C2)C3)N/C1=C\c1ccc2ncsc2c1	-23.3% (active)	-0.13% (active)	8.93% (active)	2.14% (active)	17.8%	3.03% (active)	5.17% (active)	-11.3% (active)	9.69% (active)	-5.73% (active)	-14.7% (active)	10.5%	-7.67% (active)	8.44% (active)	25.1%	4.69% (active)	–	-10.5% (active)	-6.21% (active)
O=C(c1ccc(Cl)cc1)C1[C@H](c2ccccc2Br)[C@@H](c2ccccc2)NC12C(=O)Nc1ccccc12 (stereo partly specified)	2.05% (active)	14%	-54.2% (active)	13.1%	55.7%	11.1%	14.8%	55.5%	7.61% (active)	2.61% (active)	12.3%	27.4%	4.22% (active)	25.9%	35.9%	31.3%	18%	-70% (active)	10.5%
CC1=C2C(=C[C@@](C)(COCOCCCl)[C@@H]2O)C(=O)[C@](C)(O)C12CC2	-100% (active)	-62.1% (active)	-63% (active)	-44.1% (active)	-1.02% (active)	-48% (active)	-14.7% (active)	-31.5% (active)	3.19% (active)	-12.4% (active)	10.1%	-38.4% (active)	-56.6% (active)	-48.6% (active)	-33.7% (active)	-38.5% (active)	–	-61.7% (active)	-27.4% (active)
COc1ccccc1[C@H]1C(C(=O)c2ccc(O)cc2)C2(N[C@@H]1c1ccccc1)C(=O)Nc1ccc(Br)cc12 (stereo partly specified)	32.1%	30%	25%	27.9%	51%	31.9%	18.7%	37.4%	22%	-9.09% (active)	30.3%	37.5%	62.7%	41.1%	61.4%	19.2%	–	57.7%	-29.1% (active)
O=C(c1ccc(Cl)cc1)C1[C@H](c2ccccc2Br)[C@@H](c2ccccc2)NC12C(=O)Nc1ccc(Br)cc12 (stereo partly specified)	-51% (active)	14.7%	-63.5% (active)	13.5%	23.9%	11.9%	8.82% (active)	74.5%	5.86% (active)	-9.97% (active)	7% (active)	13.7%	19.2%	23.2%	36.2%	21.2%	12%	-67% (active)	–
COc1cccc2nc(Nc3ccc(F)c(NC(=O)c4ccc(CN5CCN(C)CC5)c(C(F)(F)F)c4)c3)ccc12	14.6%	13%	26.8%	5.08% (active)	50.3%	0.664% (active)	-2.36% (active)	77%	-3% (active)	-16.5% (active)	-43.9% (active)	30.9%	72.5%	32.6%	53.8%	29.3%	6.57% (active)	-3.12% (active)	-33.3% (active)
CC1=C(C(=O)OC(C)C)C(c2ccc(O)cc2)NC(=S)N1 (stereo unspecified)	99.2%	92.5%	105%	96.2%	95.5%	109%	98%	138%	101%	94.8%	95.7%	130%	116%	115%	107%	110%	103%	97.5%	–
CCN1CCN(Cc2ccc(NC(=O)c3cccc(-n4cc(-c5ccc(NC(C)=O)nc5)nn4)c3)cc2C(F)(F)F)CC1	106%	105%	95.9%	107%	149%	109%	88.9%	213%	39.2%	80.3%	80.6%	99%	158%	98%	96.6%	127%	101%	100%	131%
COc1ccc(N2N=C(c3ccc4c(c3)OCCO4)CC2c2cccc(NC(=O)CCCNS(=O)(=O)c3ccc(F)cc3)c2)cc1 (stereo unspecified)	88.4%	57.9%	74.8%	58.8%	78.2%	70.7%	53.9%	86.5%	67.7%	34%	41.2%	87.7%	89%	60%	101%	81.5%	78.7%	88.5%	81.3%
CC(C)(C)Nc1nc2cc(Cl)c(Cl)cc2nc1S(C)(=O)=O	37.2%	58.1%	20.1%	90%	99.8%	56.3%	53.2%	142%	-17.9% (active)	-3.12% (active)	42.3%	41.3%	79.3%	-6.34% (active)	72.8%	45.2%	–	7.99% (active)	-80.3% (active)
COc1ccc(-c2ccc(/C=N/NC(=O)c3[nH]c4ccc(Br)cc4c3-c3ccccc3)o2)cc1	34.3%	60.1%	35%	43.9%	88.4%	30.9%	28.4%	73.9%	10.5%	20.9%	18.9%	37.1%	68.5%	44.2%	49.2%	64.6%	28.5%	-22.8% (active)	21.1%
